Data on eight molecules can be found in PubChem BioAssay (NCI).

Compounds without any hit were thinned out: in the full panel of roughly 79,000, 15% have a hit. Unmarked numbers belong to inactive results. Activity calls are given as the source filed them. No stated cut-off is given here; in the data, active means growth inhibition above about 70%; inactive means the rest.

The assay in a line: NCI Yeast Anticancer Drug Screen. Data for the rad14 strain (AID 159).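 Further: 0% = growth of vehicle-treated control cultures.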 The note with it: S. cerevisiae rad14 strain growth inhibition, active compounds read high. As to the method:
Growth inhibition of yeast strains with defined genetic alterations is measured as a screen for potential anti-cancer activity. Selected strains with alterations in DNA damage repair or cell cycle control were exposed to compounds and growth inhibition was measured relative to vehicle treated controls. The strain used in this assay is rad14

For `CCCCOc1ccc(Nc2c3ccccc3nc3ccccc23)cc1`, the growth inhibition is -77% (at 1.2 µM); -66% (at 3.7 µM); 43% (at 11.0 µM); 97% (active) (at 33.0 µM); 61% (at 100.0 µM).

Consider `S=C1NC2=C(CSC/C2=C\c2ccc(Cl)cc2)C(c2ccc(Cl)cc2)N1` (stereo not given), for which the growth inhibition (at 1.2 µM) was 11%; the growth inhibition (at 3.7 µM) was 26%; the growth inhibition (at 11.0 µM) is 38%; the growth inhibition (at 33.0 µM) is 71% (active); the growth inhibition (at 100.0 µM) is 74% (active).

Take `Cc1ccc(Nc2n[nH]c(=S)s2)cc1C`: the growth inhibition by setting is: (at 1.2 µM) -33%; (at 3.7 µM) -29%; (at 11.0 µM) -17%; (at 33.0 µM) 65%; (at 100.0 µM) 89% (active).

As for `COc1cc(C(C)(C)C)cc(OC)c1C(O)(c1c(OC)cc(C(C)(C)C)cc1OC)c1c(OC)cc(C(C)(C)C)cc1OC`, the growth inhibition is, setting by setting: (at 1.2 µM) -24%; (at 3.7 µM) -28%; (at 11.0 µM) 88% (active); (at 33.0 µM) 91% (active); (at 100.0 µM) 86% (active).

For the molecule `O=c1[nH]c(=O)n(CCCO)cc1F`, the growth inhibition runs as follows: (at 1.2 µM) -29%; (at 3.7 µM) -19%; (at 11.0 µM) -20%; (at 33.0 µM) -26%; (at 100.0 µM) -30%.

As to `Cc1ccc(S(=O)(=O)N/N=C/c2c(O)ccc3ccccc23)cc1`, the growth inhibition (at 1.2 µM) was -14%; the growth inhibition (at 3.7 µM) was -14%; the growth inhibition (at 11.0 µM) is 59%; the growth inhibition (at 33.0 µM) was 73% (active); the growth inhibition (at 100.0 µM) was 83% (active).

On to `CC(C)(C(=O)NN)c1ccccc1`, for which the growth inhibition by setting is: (at 1.2 µM) -1%; (at 3.7 µM) -4%; (at 11.0 µM) 3%; (at 33.0 µM) 21%; (at 100.0 µM) 58%.

On to `Oc1ccc(Cc2nccc3cc(O)c(O)cc23)cc1O`, for which the growth inhibition runs as follows: (at 1.2 µM) 0%; (at 3.7 µM) 14%; (at 11.0 µM) 10%; (at 33.0 µM) 22%; (at 100.0 µM) 51%.
